PubChem BioAssay (Tox21)
Unmarked numbers belong to inactive results. Inconclusive results are not listed. A call without a number means that no potency is given here. Active and inactive are the calls of the source. The call rests on the fitted dose curve; in most records, active means well fitted curve in the direction sought with a large enough effect in the repeat runs; inconclusive means weak or mixed curves; inactive means no such curve, though single readings can be large; an effect the other way counts as inactive or inconclusive.

Legend:
[1] = A CellTox Green Cytotoxicity Assay to monitor cytotoxicity in HEK293 cells - 40 hour (AID 1224871); further: nearly all actives have a fitted effect of over 45% in size; further: potency means the concentration at half of the fitted maximal effect
Method in brief: (§1)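 Each value comes from one timepoint of a single continuous run in which HEK293 cells with CellTox Green were exposed to compound for up to 40 h at 37 C, dye fluorescence rising with cell death.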

[2] = qHTS RealTime-Glo MT Cell Viability Assay in HEK293 cells - 16 hour (AID 1224872); further: nearly all actives have a fitted effect of over 50% in size; further: potency means the concentration at half of the fitted maximal effect
Method in brief: (§2)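 Homogeneous bioluminescent viability format in HEK293 cells (600 cells/well). Following 5 h at 37 C/5% CO2, 23 nL compound was pintooled; the signal was measured repeatedly during 40 h incubation.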

[3] = qHTS RealTime-Glo MT Cell Viability Assay in HepG2 cells - 8 hour (AID 1224873); further: nearly all actives have a fitted effect of over 55% in size
Method in brief: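 HepG2 cells mixed with RealTime-Glo MT reagents (NanoLuc plus cell-permeant prosubstrate) were seeded at 600 cells/well, incubated 5 h at 37 C/5% CO2, then pinned with compounds in DMSO; nonlytic luminescence tracked viability during 40 h treatment.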

[4] = qHTS RealTime-Glo MT Cell Viability Assay in HEK293 cells - 40 hour (AID 1224874); details: RealTime-Glo luminescence; max response: hits give low values; further: nearly all actives have a fitted effect of over 50% in size; further: potency means the concentration at half of the fitted maximal effect
Method in brief: (§3)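 qHTS format; HEK293 cells with NanoLuc/prosubstrate reagent, 37 C/5% CO2 for 5 h pre-dosing; compounds 23 nL in DMSO; luminescence at each time point reflects viable cells.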

[5] = A CellTox Green Cytotoxicity Assay to monitor cytotoxicity in HEK293 cells - 24 hour (AID 1224875); further: nearly all actives have a fitted effect of over 45% in size; further: potency means the concentration at half of the fitted maximal effect
Method in brief: as §1

[6] = A CellTox Green Cytotoxicity Assay to monitor cytotoxicity in HepG2 cells - 16 hour (AID 1224876); further: nearly all actives have a fitted effect of over 45% in size; further: potency means the concentration at half of the fitted maximal effect
Method in brief: (§4)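 Continuous culture of HepG2 cells with a membrane-impermeant DNA dye; rising fluorescence marks dead cells. Compound exposure lasted up to 40 h at 37 C, with reads every 8 h from 0 h.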

[7] = qHTS RealTime-Glo MT Cell Viability Assay in HepG2 cells - 32 hour (AID 1224877); further: nearly all actives have a fitted effect of over 55% in size
Method in brief: (§5)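 Cell number in HepG2 cultures estimated from NanoLuc luminescence generated by metabolic reduction of a prosubstrate by living cells. The homogeneous, nonlytic format allowed repeated reads at 0, 8, 16, 24, 32 and 40 h of compound exposure.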

[8] = A CellTox Green Cytotoxicity Assay to monitor cytotoxicity in HepG2 cells - 24 hour (AID 1224878); further: nearly all actives have a fitted effect of over 45% in size; further: potency means the concentration at half of the fitted maximal effect
Method in brief: as §4

[9] = qHTS RealTime-Glo MT Cell Viability Assay in HEK293 cells - 0 hour (AID 1224880)
Method in brief: as §3

[10] = A CellTox Green Cytotoxicity Assay to monitor cytotoxicity in HEK293 cells - 32 hour (AID 1224881); further: nearly all actives have a fitted effect of over 40% in size; further: potency means the concentration at half of the fitted maximal effect
Method in brief: as §1

[11] = A CellTox Green Cytotoxicity Assay to monitor cytotoxicity in HepG2 cells - 0 hour (AID 1224882); further: nearly all actives have a fitted effect of over 35% in size
Method in brief: as §4

[12] = A CellTox Green Cytotoxicity Assay to monitor cytotoxicity in HepG2 cells - 32 hour (AID 1224883); further: nearly all actives have a fitted effect of over 50% in size; further: potency means the concentration at half of the fitted maximal effect
Method in brief: as §4

[13] = A CellTox Green Cytotoxicity Assay to monitor cytotoxicity in HEK293 cells - 8 hour (AID 1224884); further: nearly all actives have a fitted effect of over 35% in size; further: potency means the concentration at half of the fitted maximal effect
Method in brief: as §1

[14] = qHTS RealTime-Glo MT Cell Viability Assay in HepG2 cells - 16 hour (AID 1224885); further: nearly all actives have a fitted effect of over 50% in size
Method in brief: as §5

[15] = qHTS RealTime-Glo MT Cell Viability Assay in HEK293 cells - 24 hour (AID 1224886); further: nearly all actives have a fitted effect of over 50% in size; further: potency means the concentration at half of the fitted maximal effect
Method in brief: as §2

[16] = qHTS RealTime-Glo MT Cell Viability Assay in HEK293 cells - 8 hour (AID 1224887); further: nearly all actives have a fitted effect of over 50% in size; further: potency means the concentration at half of the fitted maximal effect
Method in brief: as §3

[17] = A CellTox Green Cytotoxicity Assay to monitor cytotoxicity in HEK293 cells - 16 hour (AID 1224888); further: nearly all actives have a fitted effect of over 35% in size
Method in brief: as §1

[18] = qHTS RealTime-Glo MT Cell Viability Assay in HepG2 cells - 0 hour (AID 1224889); further: nearly all actives have a fitted effect of over 50% in size
Method in brief: as §5

[19] = A CellTox Green Cytotoxicity Assay to monitor cytotoxicity in HepG2 cells - 8 hour (AID 1224890); further: nearly all actives have a fitted effect of over 45% in size; further: potency means the concentration at half of the fitted maximal effect
Method in brief: as §4

[20] = A CellTox Green Cytotoxicity Assay to monitor cytotoxicity in HepG2 cells - 40 hour (AID 1224879); further: nearly all actives have a fitted effect of over 40% in size
Method in brief: as §4

## CCOC(=O)COc1ccc(Cl)cc1Cl
[1]
  Potency: inactive
[2]
  Potency: inactive
[3]
  outcome: inactive
[4]
  max response: -3.04%
[5]
  Potency: inactive
[6]
  Potency: inactive
[7]
  Potency: inactive
[8]
  Potency: inactive
[9]
  outcome: inactive
[10]
  Potency: inactive
[11]
  outcome: inactive
[12]
  Potency: inactive
[13]
  Potency: inactive
[14]
  Potency: inactive
[15]
  Potency: inactive
[16]
  Potency: inactive
[17]
  Potency: inactive
[18]
  outcome: inactive
[19]
  Potency: inactive

## NNC(N)=O
[1]
  Potency: inactive
[2]
  Potency: inactive
[3]
  outcome: inactive
[4]
  max response: 0.384%
[5]
  Potency: inactive
[6]
  Potency: inactive
[7]
  Potency: inactive
[8]
  Potency: inactive
[9]
  outcome: inactive
[10]
  Potency: inactive
[11]
  outcome: inactive
[12]
  Potency: inactive
[13]
  Potency: inactive
[14]
  Potency: inactive
[15]
  Potency: inactive
[16]
  Potency: inactive
[17]
  Potency: inactive
[18]
  outcome: inactive

## CC(O)CCl (stereo unspecified)
[1]
  Potency: inactive
[2]
  Potency: inactive
[3]
  outcome: inactive
[4]
  max response: 1.35%
[5]
  Potency: inactive
[6]
  Potency: inactive
[7]
  Potency: inactive
[8]
  Potency: inactive
[9]
  outcome: inactive
[11]
  outcome: inactive
[12]
  Potency: inactive
[14]
  Potency: inactive
[15]
  Potency: inactive
[16]
  Potency: inactive
[18]
  outcome: inactive
[19]
  Potency: inactive

## Nc1c(Cl)c(F)nc(OCC(=O)O)c1Cl
[1]
  Potency: inactive
[2]
  Potency: inactive
[3]
  outcome: inactive
[4]
  max response: 2.97%
[5]
  Potency: inactive
[6]
  Potency: inactive
[7]
  Potency: inactive
[8]
  Potency: inactive
[9]
  outcome: inactive
[10]
  Potency: inactive
[11]
  outcome: inactive
[12]
  Potency: inactive
[13]
  Potency: inactive
[14]
  Potency: inactive
[15]
  Potency: inactive
[16]
  Potency: inactive
[17]
  Potency: inactive
[18]
  outcome: inactive

## CC(C)(C)C(=O)Cl
[1]
  Potency: inactive
[2]
  Potency: inactive
[3]
  outcome: inactive
[4]
  max response: -0.811%
[5]
  Potency: inactive
[6]
  Potency: inactive
[7]
  Potency: inactive
[8]
  Potency: inactive
[9]
  outcome: inactive
[10]
  Potency: inactive
[11]
  outcome: inactive
[12]
  Potency: inactive
[13]
  Potency: inactive
[14]
  Potency: inactive
[15]
  Potency: inactive
[16]
  Potency: inactive
[18]
  outcome: inactive
[19]
  Potency: inactive

## O=C1CCCCC1Cl (stereo unspecified)
[1]
  Potency: inactive
[2]
  Potency: inactive
[3]
  outcome: inactive
[4]
  max response: 11.3%
[5]
  Potency: inactive
[6]
  Potency: inactive
[7]
  Potency: inactive
[8]
  Potency: inactive
[9]
  outcome: inactive
[10]
  Potency: inactive
[11]
  outcome: inactive
[12]
  Potency: inactive
[13]
  Potency: inactive
[15]
  Potency: inactive
[16]
  Potency: inactive
[17]
  Potency: inactive
[18]
  outcome: inactive
[19]
  Potency: inactive

## O=C(NC(O)C(Cl)(Cl)Cl)NC(O)C(Cl)(Cl)Cl (stereo unspecified)
[1]
  Potency: inactive
[2]
  Potency: inactive
[3]
  outcome: inactive
[4]
  max response: 0.623%
[5]
  Potency: inactive
[6]
  Potency: inactive
[7]
  Potency: inactive
[8]
  Potency: inactive
[9]
  outcome: inactive
[10]
  Potency: inactive
[11]
  outcome: inactive
[12]
  Potency: inactive
[13]
  Potency: inactive
[14]
  Potency: inactive
[15]
  Potency: inactive
[16]
  Potency: inactive
[17]
  Potency: inactive
[18]
  outcome: inactive
[19]
  Potency: inactive

## O=C(NC(=O)c1c(F)cccc1F)Nc1cc(Cl)c(F)c(Cl)c1F
[1]
  Potency: inactive
[2]
  Potency: inactive
[3]
  outcome: inactive
[4]
  max response: -0.171%
[5]
  Potency: inactive
[6]
  Potency: inactive
[7]
  Potency: inactive
[8]
  Potency: inactive
[9]
  outcome: inactive
[11]
  outcome: inactive
[12]
  Potency: inactive
[13]
  Potency: inactive
[14]
  Potency: inactive
[15]
  Potency: inactive
[16]
  Potency: inactive
[17]
  Potency: inactive
[18]
  outcome: inactive
[19]
  Potency: inactive

## CC(C)NCC(O)c1ccc([N+](=O)[O-])cc1 (stereo unspecified)
[1]
  Potency: inactive
[2]
  Potency: inactive
[3]
  outcome: inactive
[4]
  max response: 6.95%
[5]
  Potency: inactive
[6]
  Potency: inactive
[7]
  Potency: inactive
[8]
  Potency: inactive
[9]
  outcome: inactive
[10]
  Potency: inactive
[12]
  Potency: inactive
[13]
  Potency: inactive
[14]
  Potency: inactive
[15]
  Potency: inactive
[16]
  Potency: inactive
[17]
  Potency: inactive
[18]
  outcome: inactive
[19]
  Potency: inactive

## CC(Cc1ccccc1)NCCCCl (stereo unspecified)
[1]
  Potency: inactive
[2]
  Potency: inactive
[3]
  outcome: inactive
[4]
  max response: 5.94%
[5]
  Potency: inactive
[6]
  Potency: inactive
[7]
  Potency: inactive
[20]
  Potency: inactive
[9]
  outcome: inactive
[10]
  Potency: inactive
[11]
  outcome: inactive
[12]
  Potency: inactive
[13]
  Potency: inactive
[14]
  Potency: inactive
[15]
  Potency: inactive
[16]
  Potency: inactive
[17]
  Potency: inactive
[18]
  outcome: inactive

## N=C(N)[Se]
[1]
  Potency: inactive
[2]
  Potency: inactive
[3]
  outcome: inactive
[4]
  max response: -7.73%
[5]
  Potency: inactive
[6]
  Potency: inactive
[7]
  Potency: inactive
[8]
  Potency: inactive
[9]
  outcome: inactive
[10]
  Potency: inactive
[11]
  outcome: inactive
[12]
  Potency: inactive
[13]
  Potency: inactive
[14]
  Potency: inactive
[15]
  Potency: inactive
[16]
  Potency: inactive
[17]
  Potency: inactive
[18]
  outcome: inactive
[19]
  Potency: inactive

## CCCN1CCC[C@@H]2Cc3nc(N)ncc3C[C@H]21
[1]
  Potency: 16.9 µM (active)
[2]
  Potency: inactive
[3]
  outcome: inactive
[4]
  max response: 3.64%
[5]
  Potency: 16.9 µM (active)
[6]
  Potency: 21.3 µM (active)
[7]
  Potency: inactive
[8]
  Potency: 21.3 µM (active)
[9]
  outcome: inactive
[10]
  Potency: 16.9 µM (active)
[12]
  Potency: 21.3 µM (active)
[13]
  Potency: 19 µM (active)
[15]
  Potency: inactive
[16]
  Potency: inactive
[18]
  outcome: inactive
[19]
  Potency: 23.9 µM (active)

## C[C@H]1CCCC(=O)CCC/C=C/c2cc(O)cc(O)c2C(=O)O1
[1]
  Potency: inactive
[2]
  Potency: 37.5 µM (active)
[3]
  outcome: inactive
[4]
  Potency: 21.1 µM (active)
[5]
  Potency: inactive
[6]
  Potency: inactive
[7]
  Potency: inactive
[8]
  Potency: inactive
[9]
  outcome: inactive
[10]
  Potency: inactive
[11]
  outcome: inactive
[12]
  Potency: inactive
[14]
  Potency: inactive
[15]
  Potency: 33.4 µM (active)
[16]
  Potency: 42.1 µM (active)
[17]
  Potency: inactive
[18]
  outcome: inactive

## CCC1(c2ccccc2)C(=O)N(COC)C(=O)N(COC)C1=O
[1]
  Potency: inactive
[2]
  Potency: inactive
[3]
  outcome: inactive
[4]
  max response: 2.07%
[5]
  Potency: inactive
[6]
  Potency: inactive
[7]
  Potency: inactive
[8]
  Potency: inactive
[9]
  outcome: inactive
[10]
  Potency: inactive
[11]
  outcome: inactive
[12]
  Potency: inactive
[13]
  Potency: inactive
[14]
  Potency: inactive
[15]
  Potency: inactive
[16]
  Potency: inactive
[17]
  Potency: inactive
[18]
  outcome: inactive
[19]
  Potency: inactive
